The text below walks through data of PubChem BioAssay (Tox21).

Inconclusive results are not listed. Active and inactive are the calls of the source. Unless noted, the call rests on the fitted dose curve; in most records, active means well fitted curve in the direction sought with a large enough effect in the repeat runs; inconclusive means weak or mixed curves; inactive means flat fitted curve, though single readings scatter.

Glucocorticoid receptor (Homo sapiens), sequence (P04150 whole entry, looked up): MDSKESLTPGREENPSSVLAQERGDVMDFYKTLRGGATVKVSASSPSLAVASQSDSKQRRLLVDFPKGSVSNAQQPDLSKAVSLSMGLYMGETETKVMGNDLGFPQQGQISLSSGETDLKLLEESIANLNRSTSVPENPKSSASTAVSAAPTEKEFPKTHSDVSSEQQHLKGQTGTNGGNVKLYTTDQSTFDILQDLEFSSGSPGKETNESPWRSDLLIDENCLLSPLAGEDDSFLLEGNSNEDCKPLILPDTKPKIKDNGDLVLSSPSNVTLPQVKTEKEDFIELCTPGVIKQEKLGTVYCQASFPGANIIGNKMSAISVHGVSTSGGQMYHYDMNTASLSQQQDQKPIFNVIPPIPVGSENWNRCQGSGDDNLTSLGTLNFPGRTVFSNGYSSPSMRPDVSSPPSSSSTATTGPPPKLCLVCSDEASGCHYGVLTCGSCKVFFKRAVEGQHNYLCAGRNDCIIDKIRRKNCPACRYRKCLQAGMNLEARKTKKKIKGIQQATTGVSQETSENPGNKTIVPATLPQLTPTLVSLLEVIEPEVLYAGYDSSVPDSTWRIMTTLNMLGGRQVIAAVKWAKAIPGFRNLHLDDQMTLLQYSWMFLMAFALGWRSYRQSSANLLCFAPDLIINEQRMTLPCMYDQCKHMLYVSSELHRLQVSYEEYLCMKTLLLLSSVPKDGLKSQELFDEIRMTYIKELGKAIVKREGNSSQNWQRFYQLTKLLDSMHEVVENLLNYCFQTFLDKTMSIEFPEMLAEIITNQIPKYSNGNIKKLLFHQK

Tested on in the first test: not listed separately
The experiment in a line: qHTS assay to test for compound auto fluorescence at 460 nm (blue) in HepG2 cells (AID 720687). Conditions: autofluorescence 405/460 nm, 1 h; series mostly up to 91.3 µM. The method, boiled down:
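Cells (2,000/well in MEM with 10% FBS) attached overnight at 37 C, then were exposed to compound or DMSO for 1 hr at 37 C, 5% CO2. Fluorescence read at Ex/Em 405/460 nm, expressed as triamterene-equivalent signal.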
(In general: In qHTS, concentration-response curves come from the screen itself.)
Regarding `CS/C(C)=N/OC(=O)N(C)SN(C)C(=O)O/N=C(\C)SC`, the molecule was classed as inactive.

Turning to `[CH3][Sn]([CH3])([Cl])[Cl]`, the result was inactive.

Turning to `O=C=Nc1ccc(Cl)cc1`, the call was inactive.

`CCOP(=S)(OCC)SCn1nnc2ccccc2c1=O`: the outcome was inactive.

Turning to `COP(=S)(Oc1cc(Cl)c(Br)cc1Cl)c1ccccc1` (stereo not drawn), the call was inactive.

`CC(C)(C)c1cc([N+](=O)[O-])cc([N+](=O)[O-])c1O`: the molecule was called inactive.

As to `Clc1cccc2ccccc12`, the molecule was called inactive.

Consider `Cl/C=C\C[N+]12CN3CN(CN(C3)C1)C2`, for which the molecule was classed as inactive.

On to `Clc1cc(C(Cl)(Cl)Cl)cnc1Cl`, for which the call was inactive.

As for `O=C1C(=O)c2cccc3cccc1c23`, the result was inactive.

For `CO/N=C(/C(=O)OC)c1ccccc1COc1ccccc1C`, the result was inactive.

Take `O=C(NC(=O)c1c(F)cccc1F)Nc1ccc(OC(F)(F)C(F)OC(F)(F)F)c(Cl)c1` (stereo not drawn): the outcome was inactive.

As for `O=C1c2ccccc2C(=O)C1C(=O)C(c1ccccc1)c1ccccc1`, the outcome was inactive.

For `O=C1CN=C(c2ccccc2)c2cc(Cl)ccc2N1CC1CC1`, the molecule was called inactive.

With `OC(c1ccc(Cl)cc1)(c1ccc(Cl)cc1)c1cccnc1`, the call was inactive.

For `CC(C)O.CC(C)O.OCCN(CCO)CCO.OCCN(CCO)CCO.[Ti]`, the molecule was classed as inactive.

In the case of `Cc1c(F)c(F)c(COC(=O)C2C(/C=C(\Cl)C(F)(F)F)C2(C)C)c(F)c1F` (stereo not drawn), the call was inactive.

Turning to `COC(=O)C(Br)CBr` (stereo not drawn), the call was inactive.

In the case of `CCOP(=S)(Oc1ccc([N+](=O)[O-])cc1)c1ccccc1` (stereo not drawn), the result was inactive.

Take `O=[N+]([O-])C(Br)(CO)CO`: the result was inactive.

Consider `O=C(O)C(F)(F)C(F)(F)C(F)(F)C(F)(F)C(F)(F)C(F)(F)C(F)(F)C(F)(F)C(F)(F)F`, for which the result was inactive.

Consider `COCCOCCO`, for which the outcome was inactive.

Regarding `Clc1cccc(SC2CCNCC2)n1`, the molecule was classed as inactive.

In the case of `CC(C)(C)C(O)C(Oc1ccc(Cl)cc1)n1cncn1` (stereo not drawn), the molecule was classed as inactive.

As to `O=C(Nc1ccccc1)Nc1ccnc(Cl)c1`, the result was inactive.

Take `O=[N+]([O-])c1cc(C(F)(F)F)cc([N+](=O)[O-])c1Cl`: the call was inactive.

Consider `C=CC(=O)OCC(C)O` (stereo not drawn), for which the outcome was inactive.

Take `O=C(O)CC(Cl)C(=O)O` (stereo not drawn): the molecule was classed as inactive.

With `O=C(O)C1(c2ccc3c(c2)OC[C@H](Cc2ccc(-c4ccccc4)cc2)[C@H]3O)CCCC1`, the outcome was inactive.

A further test has as its target Glucocorticoid receptor (Homo sapiens) (UniProt P04150). The experiment in a line: qHTS assay to identify small molecule agonists of the glucocorticoid receptor (GR) signaling pathway (AID 720691; active means well fitted activation curve with a large enough effect in the signal ratio in the repeat runs, not every such curve was filed as active; the % refers to the signal ratio). The settings on record: GR-bla HeLa, beta-lactamase reporter ratio, 18 h; series mostly up to 62.4 µM. The method, boiled down:
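Compounds in DMSO, alongside positive controls, were added to GR-bla HeLa reporter cells and incubated 18 h at 37 C; GRE-driven beta-lactamase was detected by fluorescence after 2 h with FRET substrate at room temperature.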
Take `CS/C(C)=N/OC(=O)N(C)SN(C)C(=O)O/N=C(\C)SC`: the outcome was inactive.

Consider `CCOP(=S)(OCC)SCn1nnc2ccccc2c1=O`, for which the result was inactive.

Take `COP(=S)(Oc1cc(Cl)c(Br)cc1Cl)c1ccccc1` (stereo not drawn): the result was inactive.

As to `CC(C)(C)c1cc([N+](=O)[O-])cc([N+](=O)[O-])c1O`, the result was inactive.

For the molecule `CCCCC(O)(Cn1cncn1)c1ccc(Cl)cc1Cl` (stereo not drawn), the result was inactive.

Regarding `Cl/C=C\C[N+]12CN3CN(CN(C3)C1)C2`, the result was inactive.

For `CO/N=C(/C(=O)OC)c1ccccc1COc1ccccc1C`, the outcome was inactive.

With `O=C1CN=C(c2ccccc2)c2cc(Cl)ccc2N1CC1CC1`, the outcome was inactive.

Regarding `BrCC(Br)C1CCC(Br)C(Br)C1` (stereo not drawn), the result was inactive.

As to `Cc1c(F)c(F)c(COC(=O)C2C(/C=C(\Cl)C(F)(F)F)C2(C)C)c(F)c1F` (stereo not drawn), the outcome was inactive.

For `COC(=O)C(Br)CBr` (stereo not drawn), the outcome was inactive.

On to `O=C(O)C(F)(F)C(F)(F)C(F)(F)C(F)(F)C(F)(F)C(F)(F)C(F)(F)C(F)(F)C(F)(F)F`, for which the result was inactive.

As for `O=[N+]([O-])c1cc(C(F)(F)F)cc([N+](=O)[O-])c1Cl`, the result was inactive.

Regarding `O=C(O)CC(Cl)C(=O)O` (stereo not drawn), the outcome was inactive.
